According to PubChem BioAssay (NCI):
This is part of a sample that, as a whole, favours compounds with a hit. Of some 79,000 tested, about 15% had one in any assay. A number with no mark means an inactive call. Cut-off read from the data, not from the text of the source: active = growth inhibition above about 70%; inactive = the rest.

Test: NCI Yeast Anticancer Drug Screen. Data for the rad50 strain (AID 155);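 note: 0% = growth of vehicle-only cultures of the same strain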
Conditions: S. cerevisiae rad50 strain growth inhibition; at 50.0 µM; active compounds read high
In short: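 Inhibition values express reduced yeast growth in compound-treated cultures relative to vehicle-treated controls.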

Compound | growth inhibition [%]
Cc1cnc(N)s1 | 3.8
Cc1cc(O)c(/C=N/C(=S)NCCc2ccccc2)c(=O)o1 | -4.35
O=C(Nc1cccc([N+](=O)[O-])c1)OCC#CCOC(=O)Nc1cccc([N+](=O)[O-])c1 | 3.8
COC(=O)/C(=N\NC(=S)NN)C(C(=O)C(=O)Nc1ccccc1C(N)=O)c1nc2ccccc2[nH]c1=O (centres undefined) | 24.9
CC(=O)Oc1ccc(C(c2ccc(OC(C)=O)cc2)c2ccccn2)cc1 | 18.3
C[S+](C)N(c1ccccc1)C(C)(C)C | -10.1
N/C=N/OCc1ccccc1 | 10
CCCCCC(=O)Oc1ccccc1OC | -8.1
Cc1cc(C)n2nc3c4ccsc4ncc3c2n1 | -5.2
CC1=CC=CC(C)(C)C(=O)C1=O | -31.4
CC1(C)NNC(=S)NC1=O | -11.7
Oc1cccnc1CN1CCOCC1 | -3.55
Cc1cc(C)c(C(=O)O)c(C)c1Br | -3
CNc1ccn(C2OC(CO)C(O)C2O)c(=O)n1 (centres undefined) | -9.5
O=C(c1ccc(Cl)cc1)C(c1ccccc1)N1CCCCC1 (centres undefined) | 2.05
Nc1nnc2nc(CC(=O)c3ccc(F)cc3)c(CC(=O)c3ccc(F)cc3)nn12 | -3.6
Oc1ccc2c(c1)c1ccccc1c1ncccc21 | 46
COC1(C)CNc2ccccc2C(=O)N1 (centres undefined) | 6.65
CCN(CC)CCCNc1ccnc2ccc(Cl)cc12 | -9.9
